Experimental data: the supplement of paper PMC10849652
Of roughly 8,800 targets only a part is listed; those with a hit were picked by preference. About 0.5% of all pairs of compound and target were hits. Unmarked numbers belong to inactive results.

Legend:
Assay in all cases: log2 fold change, soluble protein after heating vs DMSO (PISA); higher = thermal stabilisation; K562 lysate, 10 uM; active = over 0.2 and 3.5 SD of the protein, either way, in both replicates (recomputed)
ibrutinib = compound: C=CC(=O)N1CCC[C@@H](n2nc(-c3ccc(Oc4ccccc4)cc3)c3c(N)ncnc32)C1 [ibrutinib]
Method in brief: (§1)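 To prepare the extract, K562 pellets were dounce-homogenised in PBS pH 7.4 with 1 mM MgCl2, giving crude material at 1 mg/mL protein. This was treated with 10 μM compound for 30 min, then heated in aliquots for 3 min over 48°C-58°C before pooling and addition of NP-40 to 0.5% at 4°C. Centrifugation at 21,000xg for 90 min left soluble protein in the supernatant, which TMTpro 16plex LC-MS/MS quantified with equalised channel sums. Results are log-two fold changes in thermal stability compared with solvent controls, from duplicates.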

[1] = compound: CC(=O)c1cnc2ccc(-c3cc(Cl)c(O)c(Cl)c3)nc2c1N[C@H]1CC[C@H](CN(C)C)CC1
Method in brief: as §1

ralimetinib = compound: CC(C)(C)Cn1c(N)nc2ccc(-c3[nH]c(C(C)(C)C)nc3-c3ccc(F)cc3)nc21 [ralimetinib]
Method in brief: as §1

[2] = compound: CC(C)(O)CC(=O)NCCn1ccc2ncnc(Nc3ccc(Oc4cccc(C(F)(F)F)c4)c(Cl)c3)c21
Method in brief: as §1

[3] = compound: CC(C)C1=C2N=C(C=C(N2N=C1)NCC3=CC=CC=C3)NCCCCCCN
Method in brief: as §1

[4] = compound: CC1=C(C(CC(=O)N1)C2=CC=C(C=C2)C(F)(F)F)C(=O)NC3=C(C=C4C(=C3)C=NN4)F
Method in brief: as §1

[5] = compound: CC1=C(C2=C(C=C1)C(=O)C3=CC=CC=C3N2CCCN)C
Method in brief: as §1

[6] = compound: CC1=C(C=C(C=C1)NC(=O)C2=CC(=CC=C2)C(C)(C)C#N)NC3=CC4=C(C=C3)N=CN(C4=O)C
Method in brief: as §1

[7] = compound: CC1=C(C=C(C=C1)NC(=O)C2=CC(=CC=C2)N(C)C)NC(=O)C3=CC=C(C=C3)O
Method in brief: as §1

[8] = compound: CC1=CC=C(C=C1)SC2=C3C=C(SC3=CN=C2)C(=O)N
Method in brief: as §1

vemurafenib = compound: CCCS(=O)(=O)Nc1ccc(F)c(C(=O)c2c[nH]c3ncc(-c4ccc(Cl)cc4)cc23)c1F [vemurafenib]
Method in brief: as §1

[9] = compound: CCCS(=O)(=O)Nc1ccc(F)c(C(=O)c2c[nH]c3ncc(Cl)cc23)c1F
Method in brief: as §1

barasertib = compound: CCN(CCCOc1ccc2c(Nc3cc(CC(=O)Nc4cccc(F)c4)[nH]n3)ncnc2c1)CCOP(=O)(O)O [barasertib]
Method in brief: as §1

[10] = compound: CC[C@@H]1C(=O)N(C)c2cnc(Nc3ccc(C(=O)NC4CCN(C)CC4)cc3OC)nc2N1C1CCCC1
Method in brief: as §1

volasertib = compound: CC[C@@H]1C(=O)N(C)c2cnc(Nc3ccc(C(=O)N[C@H]4CC[C@H](N5CCN(CC6CC6)CC5)CC4)cc3OC)nc2N1C(C)C [volasertib]
Method in brief: as §1

[11] = compound: CCn1c(C(=O)N(C2CC2)C2CC2)cc2c3c(ncn3C)c(Nc3cc(C)n(C)n3)nc21
Method in brief: as §1

[12] = compound: CCn1cc(-c2ccnc3[nH]c(-c4cccc(CN(C)C)c4)cc23)c(-c2ccc(NC(=O)N(C)C)cc2)n1
Method in brief: as §1

[13] = compound: CN1CCC(CNc2ccc3ncc(-c4cccc(OC(F)(F)F)c4)n3n2)CC1
Method in brief: as §1

saracatinib = compound: CN1CCN(CCOc2cc(OC3CCOCC3)c3c(Nc4c(Cl)ccc5c4OCO5)ncnc3c2)CC1 [saracatinib]
Method in brief: as §1

sotrastaurin = compound: CN1CCN(c2nc(C3=C(c4c[nH]c5ccccc45)C(=O)NC3=O)c3ccccc3n2)CC1 [sotrastaurin]
Method in brief: as §1

Sequence of UniProt Q5TAX3 (Q5TAX3 whole entry, looked up): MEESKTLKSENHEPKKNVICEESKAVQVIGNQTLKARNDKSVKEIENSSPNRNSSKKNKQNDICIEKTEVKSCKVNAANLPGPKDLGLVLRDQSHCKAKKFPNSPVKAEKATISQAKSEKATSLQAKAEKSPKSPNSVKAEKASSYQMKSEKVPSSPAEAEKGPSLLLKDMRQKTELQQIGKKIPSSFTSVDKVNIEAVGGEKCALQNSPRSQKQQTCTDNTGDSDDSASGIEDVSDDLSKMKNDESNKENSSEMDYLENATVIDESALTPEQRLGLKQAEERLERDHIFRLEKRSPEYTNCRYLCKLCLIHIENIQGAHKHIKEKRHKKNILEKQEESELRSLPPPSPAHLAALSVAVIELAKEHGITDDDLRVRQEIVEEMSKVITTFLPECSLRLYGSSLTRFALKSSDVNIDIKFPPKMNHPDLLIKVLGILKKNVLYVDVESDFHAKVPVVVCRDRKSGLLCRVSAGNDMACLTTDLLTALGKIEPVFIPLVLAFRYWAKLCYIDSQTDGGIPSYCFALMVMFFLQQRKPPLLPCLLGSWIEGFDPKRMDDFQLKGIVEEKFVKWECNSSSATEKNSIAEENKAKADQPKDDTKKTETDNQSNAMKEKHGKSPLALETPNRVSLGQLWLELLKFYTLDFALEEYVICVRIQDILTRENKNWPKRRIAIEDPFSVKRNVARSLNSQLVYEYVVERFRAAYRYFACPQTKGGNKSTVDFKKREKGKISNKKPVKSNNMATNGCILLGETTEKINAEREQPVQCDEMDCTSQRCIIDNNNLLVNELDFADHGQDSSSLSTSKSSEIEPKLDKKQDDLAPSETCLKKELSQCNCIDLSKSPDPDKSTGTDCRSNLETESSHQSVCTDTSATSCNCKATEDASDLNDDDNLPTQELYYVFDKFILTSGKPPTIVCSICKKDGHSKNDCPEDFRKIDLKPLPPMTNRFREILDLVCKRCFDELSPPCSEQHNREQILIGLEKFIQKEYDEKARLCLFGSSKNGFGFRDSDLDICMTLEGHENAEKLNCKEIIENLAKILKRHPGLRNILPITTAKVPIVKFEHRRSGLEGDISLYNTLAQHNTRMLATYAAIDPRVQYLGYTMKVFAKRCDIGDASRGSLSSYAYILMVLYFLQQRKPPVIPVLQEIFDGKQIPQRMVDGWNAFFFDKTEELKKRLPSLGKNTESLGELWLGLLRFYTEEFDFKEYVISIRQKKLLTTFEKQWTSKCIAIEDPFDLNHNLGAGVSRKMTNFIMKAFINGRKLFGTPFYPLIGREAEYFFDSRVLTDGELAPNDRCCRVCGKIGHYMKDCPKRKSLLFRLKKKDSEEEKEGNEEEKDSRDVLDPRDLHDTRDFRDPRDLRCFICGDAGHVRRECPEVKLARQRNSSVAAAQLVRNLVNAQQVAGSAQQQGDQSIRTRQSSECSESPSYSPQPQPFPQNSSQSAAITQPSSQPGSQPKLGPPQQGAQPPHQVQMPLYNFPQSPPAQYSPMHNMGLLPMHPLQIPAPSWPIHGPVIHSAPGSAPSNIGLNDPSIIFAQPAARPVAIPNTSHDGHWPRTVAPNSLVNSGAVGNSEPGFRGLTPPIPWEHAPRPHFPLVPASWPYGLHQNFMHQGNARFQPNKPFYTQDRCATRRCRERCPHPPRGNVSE
Sequence of UniProt Q96BS2 (Q96BS2 whole entry, looked up): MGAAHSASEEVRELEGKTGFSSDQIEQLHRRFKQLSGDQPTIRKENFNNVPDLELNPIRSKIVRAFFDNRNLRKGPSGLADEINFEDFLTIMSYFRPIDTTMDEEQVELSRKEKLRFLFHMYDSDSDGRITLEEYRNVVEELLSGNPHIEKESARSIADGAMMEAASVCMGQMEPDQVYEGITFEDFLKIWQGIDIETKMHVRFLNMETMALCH
Sequence of UniProt Q13769 (Q13769 whole entry, looked up): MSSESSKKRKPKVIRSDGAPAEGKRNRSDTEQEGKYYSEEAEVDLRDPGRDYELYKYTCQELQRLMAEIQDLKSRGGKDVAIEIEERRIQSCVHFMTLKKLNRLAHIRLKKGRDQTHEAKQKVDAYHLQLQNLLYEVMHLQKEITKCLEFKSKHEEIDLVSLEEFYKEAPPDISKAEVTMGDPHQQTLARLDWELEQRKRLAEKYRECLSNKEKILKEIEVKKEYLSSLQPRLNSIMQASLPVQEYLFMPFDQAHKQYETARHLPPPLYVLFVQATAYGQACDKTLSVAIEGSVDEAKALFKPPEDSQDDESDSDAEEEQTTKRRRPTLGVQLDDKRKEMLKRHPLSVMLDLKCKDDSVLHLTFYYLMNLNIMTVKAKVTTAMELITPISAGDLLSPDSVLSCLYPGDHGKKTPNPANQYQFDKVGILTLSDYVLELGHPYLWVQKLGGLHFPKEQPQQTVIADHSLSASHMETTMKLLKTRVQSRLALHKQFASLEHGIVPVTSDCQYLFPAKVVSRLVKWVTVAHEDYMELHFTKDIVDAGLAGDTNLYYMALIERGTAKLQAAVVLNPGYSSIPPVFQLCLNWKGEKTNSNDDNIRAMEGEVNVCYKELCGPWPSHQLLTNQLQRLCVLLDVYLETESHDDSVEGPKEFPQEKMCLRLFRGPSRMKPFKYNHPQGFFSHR
Sequence of UniProt Q15645 (Q15645 whole entry, looked up): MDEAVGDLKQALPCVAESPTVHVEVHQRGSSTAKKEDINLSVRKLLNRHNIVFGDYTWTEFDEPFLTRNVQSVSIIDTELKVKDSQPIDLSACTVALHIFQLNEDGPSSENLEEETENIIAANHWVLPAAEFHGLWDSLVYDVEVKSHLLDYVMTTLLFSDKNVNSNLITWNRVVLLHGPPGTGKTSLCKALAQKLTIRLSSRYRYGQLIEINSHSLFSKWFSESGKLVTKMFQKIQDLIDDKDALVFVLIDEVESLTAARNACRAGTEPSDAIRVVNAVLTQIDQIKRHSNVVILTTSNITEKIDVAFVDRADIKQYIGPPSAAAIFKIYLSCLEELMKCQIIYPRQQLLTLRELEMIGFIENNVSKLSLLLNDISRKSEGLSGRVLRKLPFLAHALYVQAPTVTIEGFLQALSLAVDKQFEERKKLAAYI
Sequence of UniProt Q12933 (Q12933 whole entry, looked up): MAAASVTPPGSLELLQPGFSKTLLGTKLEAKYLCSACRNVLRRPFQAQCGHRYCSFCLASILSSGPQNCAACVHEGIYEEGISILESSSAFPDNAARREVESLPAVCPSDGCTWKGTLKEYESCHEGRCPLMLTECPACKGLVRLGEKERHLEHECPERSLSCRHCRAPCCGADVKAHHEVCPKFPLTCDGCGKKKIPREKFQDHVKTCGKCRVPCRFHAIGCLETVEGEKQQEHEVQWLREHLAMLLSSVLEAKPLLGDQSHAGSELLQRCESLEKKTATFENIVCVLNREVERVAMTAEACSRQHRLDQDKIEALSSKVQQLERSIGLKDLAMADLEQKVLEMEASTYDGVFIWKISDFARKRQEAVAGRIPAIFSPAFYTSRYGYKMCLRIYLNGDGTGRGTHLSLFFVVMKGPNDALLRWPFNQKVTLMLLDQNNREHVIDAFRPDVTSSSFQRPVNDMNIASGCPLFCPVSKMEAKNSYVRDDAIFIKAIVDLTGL
Sequence of UniProt Q6PJ69 (Q6PJ69 whole entry, looked up): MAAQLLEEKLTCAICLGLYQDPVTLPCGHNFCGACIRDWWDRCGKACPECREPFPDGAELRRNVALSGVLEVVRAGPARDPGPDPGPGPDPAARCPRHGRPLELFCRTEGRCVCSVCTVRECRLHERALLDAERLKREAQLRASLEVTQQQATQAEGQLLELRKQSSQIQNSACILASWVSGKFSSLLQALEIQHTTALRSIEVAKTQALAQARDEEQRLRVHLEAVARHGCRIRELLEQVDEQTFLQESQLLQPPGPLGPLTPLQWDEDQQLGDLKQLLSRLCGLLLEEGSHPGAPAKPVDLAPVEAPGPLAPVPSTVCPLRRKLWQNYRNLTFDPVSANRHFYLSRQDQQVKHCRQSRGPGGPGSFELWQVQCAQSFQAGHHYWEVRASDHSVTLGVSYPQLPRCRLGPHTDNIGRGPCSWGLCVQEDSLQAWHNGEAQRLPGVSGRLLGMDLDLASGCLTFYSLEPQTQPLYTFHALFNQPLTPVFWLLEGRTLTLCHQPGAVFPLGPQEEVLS
Sequence of UniProt Q14166 (Q14166 whole entry, looked up): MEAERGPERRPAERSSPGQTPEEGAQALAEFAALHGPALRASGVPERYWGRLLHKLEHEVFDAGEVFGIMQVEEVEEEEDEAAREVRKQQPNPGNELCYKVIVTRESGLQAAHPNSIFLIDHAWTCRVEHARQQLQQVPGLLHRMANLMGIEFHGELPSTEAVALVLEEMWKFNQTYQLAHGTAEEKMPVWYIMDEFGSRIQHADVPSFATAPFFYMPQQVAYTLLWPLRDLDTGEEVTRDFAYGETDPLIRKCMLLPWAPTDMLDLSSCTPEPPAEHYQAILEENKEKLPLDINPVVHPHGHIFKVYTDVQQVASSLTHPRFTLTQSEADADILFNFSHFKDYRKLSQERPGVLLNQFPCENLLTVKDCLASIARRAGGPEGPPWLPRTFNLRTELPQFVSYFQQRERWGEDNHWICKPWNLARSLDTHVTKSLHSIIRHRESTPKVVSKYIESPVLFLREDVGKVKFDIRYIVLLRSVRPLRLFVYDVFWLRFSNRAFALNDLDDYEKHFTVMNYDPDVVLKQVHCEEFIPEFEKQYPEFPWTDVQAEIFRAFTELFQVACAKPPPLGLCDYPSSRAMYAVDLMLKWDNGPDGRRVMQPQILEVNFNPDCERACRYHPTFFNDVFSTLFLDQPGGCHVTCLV

| Target | log2 fold change (ibrutinib) | log2 fold change [1] | log2 fold change (ralimetinib) | log2 fold change [2] | log2 fold change [3] | log2 fold change [4] | log2 fold change [5] | log2 fold change [6] | log2 fold change [7] | log2 fold change [8] | log2 fold change (vemurafenib) | log2 fold change [9] | log2 fold change (barasertib) | log2 fold change [10] | log2 fold change (volasertib) | log2 fold change [11] | log2 fold change [12] | log2 fold change [13] | log2 fold change (saracatinib) | log2 fold change (sotrastaurin) |
| --- | --- | --- | --- | --- | --- | --- | --- | --- | --- | --- | --- | --- | --- | --- | --- | --- | --- | --- | --- | --- |
| TRIP13 (UniProt Q15645) | -0.025 | -0.013 | 0.039 | 0.023 | -0.022 | -0.004 | 0.006 | 0.029 | 0.045 | 0.001 | -0.036 | 0 | 0.033 | -0.083 | -0.089 | 0.034 | 0.003 | -0.019 | 0.008 | 0.05 |
| TESC (UniProt Q96BS2) | 0.065 | -0.029 | 0.005 | 0.056 | -0.055 | 0.043 | 0.015 | 0 | -0.013 | -0.077 | 0.045 | 0.029 | 0.291 (active) | 0.047 | 0.036 | -0.004 | 0.109 | -0.023 | 0.063 | 0.012 |
| TRIM65 (UniProt Q6PJ69) | 0.053 | 0.073 | 0.046 | -0.035 | 0.005 | 0.047 | 0.006 | 0.006 | 0.003 | -0.063 | 0.025 | 0.085 | 0.013 | 0.026 | -0.076 | 0 | -0.056 | 0.008 | -0.022 | 0.022 |
| TTLL12 (UniProt Q14166) | -0.018 | 0.003 | 0.026 | 0.005 | 0.044 | -0.026 | -0.032 | -0.008 | 0.031 | 0.012 | 0.016 | 0.007 | -0.001 | -0.07 | -0.07 | 0.019 | -0.033 | 0.009 | 0.004 | 0.022 |
| TRAF2 isoform 2 (UniProt Q12933) | -0.026 | -0.002 | 0.022 | -0.022 | -0.051 | -0.004 | -0.028 | 0.029 | -0.009 | -0.006 | -0.004 | 0.012 | 0 | 0.072 | -0.006 | 0.013 | -0.034 | -0.032 | -0.011 | -0.029 |
| THOC5 (UniProt Q13769) | 0.023 | 0.004 | 0.015 | -0.011 | 0.008 | -0.011 | -0.002 | 0.004 | 0.018 | -0.001 | 0.005 | 0.013 | -0.023 | -0.031 | -0.008 | 0.008 | 0.02 | -0.008 | 0.024 | 0.013 |
| TUT4 (UniProt Q5TAX3) | 0.024 | -0.013 | 0.006 | -0.07 | 0.023 | -0.003 | -0.045 | -0.165 | -0.007 | 0.041 | 0.091 | -0.007 | 0.024 | -0.021 | -0.06 | 0.031 | -0.085 | 0.083 | -0.01 | 0.035 |
| TUBGCP3 (UniProt Q96CW5) | -0.007 | 0.018 | 0.03 | 0.045 | -0.039 | 0.003 | -0.037 | 0.004 | 0.106 | 0.028 | -0.013 | 0.026 | -0.078 | 0.001 | -0.039 | 0.028 | -0.016 | 0.015 | 0.002 | 0.01 |
